Experimental findings from PubChem BioAssay (NCI) are described below.

This is part of a sample that, as a whole, favours compounds with a hit. Of some 83,000 tested, about 20% had one in any assay.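 Single-dose data. Exposure time 48 hours. Values below 10 considered active.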 Values without a mark were called inactive. Active and inactive are the calls of the source.

Test systems include NCI-H23 lung; NCI-H226 lung; NCI-H322M lung; HOP-62 NSCLC; NCI-H460 lung; NCI-H522 lung; A549/ATCC NSCLC; 786-0 renal; COLO 205 colon; DU-145 prostate; K-562 leukemia; MALME-3M melanoma; MDA-MB-231 breast; RXF 393 renal; SF-268 CNS; SF-295 CNS; SF-539 CNS; UACC-257 melanoma; M14 melanoma; HOP-92 NSCLC.
Holding throughout (assay): NCI-60 one-dose screen, 48 h (100 = growth as untreated, 0 = no growth, -100 = all killed)
Holding throughout (conditions): 10 µM unless noted

Consider `CC(C)(C)n1cc(-c2ccnc(NCCCNS(=O)(=O)c3ccc(F)cc3)c2)c(-c2cccc(O)c2)n1`, for which the growth in the test with NCI-H23 lung was 57.9%; in the test on NCI-H226 lung, 51.2%; with NCI-H322M lung, 60.5%; in the test with HOP-62 NSCLC, 74%; in the test on NCI-H460 lung, 18.3%; in the test with NCI-H522 lung, 39.1%. Besides, the growth is 40% in the test on A549/ATCC NSCLC; 22.6% with 786-0 renal; 13% in the test with COLO 205 colon; 63.4% in the test on DU-145 prostate; 9.04% (active) with K-562 leukemia; 38.1% with MALME-3M melanoma. The growth in the test on MDA-MB-231 breast was 33.2%; in the test on RXF 393 renal it was 38.7%; with SF-268 CNS, 51.4%; in the test on SF-295 CNS it was 26.8%; with SF-539 CNS it was 28.4%; in the test on UACC-257 melanoma, 50.1%. Also, the growth with M14 melanoma was 29%.

For `COc1ccncc1S(=O)(=O)NC(=O)Nc1ccc(Cl)c(Cl)c1`, the growth in the test on NCI-H23 lung is 89%; in the test with NCI-H226 lung, 92.5%; in the test on NCI-H322M lung, 95%; with HOP-62 NSCLC it was 83.9%; with NCI-H460 lung it was 104%; in the test with NCI-H522 lung, 82.5%. The growth is 44.5% in the test with A549/ATCC NSCLC; 94.2% in the test with 786-0 renal; 105% with COLO 205 colon; 109% with DU-145 prostate; 77.5% with K-562 leukemia; 90.1% with MALME-3M melanoma. Moreover, the growth in the test with MDA-MB-231 breast was 100%; with RXF 393 renal, 79.3%; in the test with SF-268 CNS it was 91%; with SF-295 CNS it was 85.4%; in the test with SF-539 CNS, 107%; in the test on UACC-257 melanoma, -32.8% (active).

As to `NC(N)=N/N=C/c1ccc(-c2ccc(-c3cc(Cl)cc(Cl)c3)s2)cc1`, the growth with NCI-H23 lung is -39.2% (active); with NCI-H226 lung it was 87.1%; in the test on NCI-H322M lung, 72.6%; in the test with HOP-62 NSCLC it was 25.2%; in the test with NCI-H460 lung, -35.7% (active); in the test on NCI-H522 lung, -0.199% (active). The growth in the test on A549/ATCC NSCLC is -71.1% (active); in the test with 786-0 renal, -83.5% (active); in the test on COLO 205 colon, -12.9% (active); in the test on DU-145 prostate, -45.9% (active); in the test with K-562 leukemia, -25.2% (active); with MALME-3M melanoma, 100%. For the same compound, the growth was -30.4% (active) with MDA-MB-231 breast; 27.4% in the test with RXF 393 renal; 73.5% with SF-268 CNS; 75.9% in the test with SF-295 CNS; -3.6% (active) in the test with SF-539 CNS; 106% in the test with UACC-257 melanoma. For the same compound, the growth in the test with M14 melanoma was 93.9%.

On to `C1=Cc2ccccc2N(c2nnc(-c3ccccc3)o2)c2ccccc21`, for which the growth in the test with NCI-H23 lung was 103%; in the test on NCI-H226 lung it was 81.7%; in the test on NCI-H322M lung, 92.2%; in the test on HOP-62 NSCLC it was 99.5%; in the test with NCI-H460 lung, 49.8%; with HOP-92 NSCLC, 84.7%. The growth with A549/ATCC NSCLC is 92.6%; in the test on 786-0 renal, 100%; in the test with COLO 205 colon it was 91.3%; with DU-145 prostate, 105%; with K-562 leukemia, 67.8%; in the test on MALME-3M melanoma it was 109%. In addition, the growth is 85.5% in the test on MDA-MB-231 breast; 91.1% in the test with RXF 393 renal; 91.7% in the test on SF-268 CNS; 92% with SF-295 CNS; 103% in the test on SF-539 CNS; 111% in the test with UACC-257 melanoma. Also, the growth in the test on M14 melanoma is 100%.

`Oc1ccc2cc(Br)ccc2c1-c1c(O)ccc2cc(Br)ccc12`: the growth in the test with NCI-H23 lung is 55.4%; in the test on NCI-H226 lung it was 81.6%; in the test on NCI-H322M lung it was 57.1%; in the test with HOP-62 NSCLC, 72.2%; in the test with NCI-H460 lung, 8.23% (active); in the test with HOP-92 NSCLC it was 20%. In addition, the growth in the test on A549/ATCC NSCLC is 44%; in the test on 786-0 renal it was 77.8%; in the test on COLO 205 colon, 54.7%; with DU-145 prostate it was 78.2%; with K-562 leukemia, 54%; in the test with MALME-3M melanoma, 97.9%. For the same compound, the growth with MDA-MB-231 breast was 50.1%; in the test on RXF 393 renal it was 59.8%; in the test on SF-268 CNS it was 53.8%; in the test on SF-295 CNS, 76.5%; in the test with SF-539 CNS, 82%; with UACC-257 melanoma, 82.6%. For the same compound, the growth in the test with M14 melanoma is 58.9%.

Turning to `CCN1C(=O)N(CC)C2C1NN=c1s/c(=C\c3cccnc3)c(=O)n12` (centres undefined), the growth in the test on NCI-H23 lung was 44.5%; in the test on NCI-H226 lung, 49.7%; with NCI-H322M lung, 47.3%; with HOP-62 NSCLC, 53.4%; in the test with NCI-H460 lung, 7.97% (active); in the test on NCI-H522 lung, 8.92% (active). The growth in the test with A549/ATCC NSCLC is 27%; with 786-0 renal, 41.7%; in the test with COLO 205 colon, 12.3%; in the test with DU-145 prostate it was 17%; in the test with K-562 leukemia, 9.64% (active); in the test with MALME-3M melanoma, 61.8%. Also, the growth in the test on MDA-MB-231 breast is 46.5%; in the test on RXF 393 renal it was 0.531% (active); in the test on SF-268 CNS, 49.4%; in the test with SF-295 CNS, 11.9%; with SF-539 CNS, -13.3% (active); with UACC-257 melanoma, 68%. The growth in the test with M14 melanoma is 0.469% (active).

Consider `N#Cc1c(Nc2ccccc2)nc2n(c1=O)-c1ccccc1Sc1ccccc1-2`, for which the growth in the test on NCI-H23 lung was 88.5%; with NCI-H226 lung, 84.4%; in the test on NCI-H322M lung, 90.7%; in the test with HOP-62 NSCLC, 98.8%; in the test on NCI-H460 lung, 90.7%; in the test with HOP-92 NSCLC, 58.7%. Further, the growth in the test with A549/ATCC NSCLC was 78.8%; with 786-0 renal it was 90.2%; in the test with COLO 205 colon, 84.1%; in the test on DU-145 prostate, 90%; in the test with K-562 leukemia, 57.6%; in the test with MDA-MB-231 breast, 63.7%. The growth was 82.2% with RXF 393 renal; 85.3% with SF-268 CNS; 84% in the test with SF-295 CNS; 84.4% with SF-539 CNS; 105% in the test on UACC-257 melanoma; 95.1% in the test with M14 melanoma.

As to `Cc1ccc2ccccc2c1C[n+]1ccccc1`, the growth in the test on NCI-H23 lung was 86.5%; in the test with NCI-H226 lung, 99.3%; with NCI-H322M lung, 109%; with HOP-62 NSCLC it was 84.8%; with NCI-H460 lung, 114%; in the test on HOP-92 NSCLC it was 79.3%. The growth in the test with A549/ATCC NSCLC was 99.1%; with 786-0 renal it was 102%; in the test on COLO 205 colon, 112%; with DU-145 prostate it was 117%; with MALME-3M melanoma it was 108%; in the test with MDA-MB-231 breast, 77.8%. Moreover, the growth was 105% in the test with RXF 393 renal; 106% with SF-268 CNS; 101% in the test with SF-295 CNS; 105% in the test with SF-539 CNS; 113% in the test with UACC-257 melanoma; 111% with M14 melanoma.
